Assay results reported in the supplement of paper PMC6555819.

How the values were obtained:
Assay in all cases: PBM binding z-score (relative to random genomic background probes); higher = stronger binding; sequences stand for … in GC…GCGATTGACAGCGTAGAATGAAGG
[1] = test system: FXR:RXRa (NR concentration 270 nM, RXRa partner concentration 90 nM)
How it was run: (§1)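 Scanned fluorescence from custom Agilent 4×180K protein-binding microarrays was regression-normalized. Binding z-scores use random background probes as reference. Ligand-free nuclear receptor dimers were incubated on the arrays for 1 h and detected with antibodies against each partner (one per run).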

[2] = test system: LXRa:RXRa (NR concentration 270 nM, RXRa partner concentration 90 nM)
How it was run: as §1

[3] = test system: LXRa homodimer (NR concentration 270 nM)
How it was run: as §1

[4] = test system: LXRb:RXRa (NR concentration 270 nM, RXRa partner concentration 90 nM)
How it was run: as §1

[5] = test system: LXRb homodimer (NR concentration 270 nM)
How it was run: as §1

[6] = test system: PPARa:RXRa (NR concentration 270 nM, RXRa partner concentration 90 nM)
How it was run: as §1

[7] = test system: PPARg:RXRa (NR concentration 180 nM, RXRa partner concentration 90 nM)
How it was run: as §1

[8] = test system: PPARg:RXRa 270nM:90nM, anti-RXR (NR concentration 270 nM, RXRa partner concentration 90 nM)
How it was run: as §1

[9] = test system: PPARg:RXRa 30nM:10nM, anti-RXR (NR concentration 30 nM, RXRa partner concentration 10 nM)
How it was run: as §1

[10] = test system: PPARg:RXRa 90nM:30nM, anti-RXR (NR concentration 90 nM, RXRa partner concentration 30 nM)
How it was run: as §1

[11] = test system: PPARg:RXRa DBDmut IVT, anti-RXR (DBD mutation: RXRa K156A/R161A, NR concentration 270 nM, RXRa partner concentration 90 nM)
How it was run: as §1

[12] = test system: PPARg:RXRa IVT, anti-PPARg (NR concentration 270 nM, RXRa partner concentration 90 nM)
How it was run: as §1

[13] = test system: PPARg DBDmut:RXRa IVT, anti-PPARg (DBD mutation: PPARg1 K132A/R137A, NR concentration 270 nM, RXRa partner concentration 90 nM)
How it was run: as §1

[14] = test system: PPARg DBDmut IVT, anti-PPARg (DBD mutation: PPARg1 K132A/R137A, NR concentration 270 nM)
How it was run: as §1

[15] = test system: PPARg homodimer (NR concentration 180 nM)
How it was run: as §1

[16] = test system: PXR:RXRa (NR concentration 270 nM, RXRa partner concentration 90 nM)
How it was run: as §1

[17] = test system: PXR homodimer (NR concentration 270 nM)
How it was run: as §1

[18] = test system: RARa:RXR (NR concentration 270 nM, RXRa partner concentration 90 nM)
How it was run: as §1

[19] = test system: RARa homodimer (NR concentration 270 nM)
How it was run: as §1

[20] = test system: RARb:RXRa (NR concentration 270 nM, RXRa partner concentration 90 nM)
How it was run: as §1

Row | Sequence | PBM binding z-score [1] | PBM binding z-score [2] | PBM binding z-score [3] | PBM binding z-score [4] | PBM binding z-score [5] | PBM binding z-score [6] | PBM binding z-score [7] | PBM binding z-score [8] | PBM binding z-score [9] | PBM binding z-score [10] | PBM binding z-score [11] | PBM binding z-score [12] | PBM binding z-score [13] | PBM binding z-score [14] | PBM binding z-score [15] | PBM binding z-score [16] | PBM binding z-score [17] | PBM binding z-score [18] | PBM binding z-score [19] | PBM binding z-score [20]
1 | AGAAGGAGGTTATACGTAGATCAGGGAAGAAAGT | 1.61 | 1.45 | 0.366 | 1.43 | 0.303 | 2.43 | 1.33 | 1.28 | 0.492 | 0.986 | 2.41 | 1.24 | 2.08 | 0.617 | 1.18 | 1 | 1.06 | 0.963 | 1.33 | 1.34
2 | ATCGAAAGGTCGAAGGTGTGTATACCCACCCGAA | 3.46 | 3.02 | 0.143 | 2.37 | 0.416 | 4.08 | 2.6 | 3.32 | 1.5 | 2.35 | -0.369 | 1.67 | 0.695 | 0.274 | 1.64 | 2.3 | 0.219 | 3.33 | 0.296 | 3.52
3 | ACAGACAGGTGATGATGGTAACTCAGGCTATCAT | 0.142 | -0.0671 | -0.0719 | -0.166 | -0.2 | -0.0535 | 0.679 | -0.301 | 0.191 | 0.135 | -0.209 | 0.395 | -0.375 | 0.608 | 0.0138 | 0.234 | 0.57 | 0.211 | 0.598 | 0.146
4 | ACGATTAGTTGACTTAGGGCAACCGATACGACGC | -0.0158 | -0.0959 | 0.339 | 0.0402 | -0.172 | -0.0149 | 0.855 | -0.28 | 0.0988 | -0.124 | -0.586 | 0.153 | 0.298 | 0.246 | -0.134 | 0.199 | -0.0112 | 0.392 | 0.251 | 0.703
5 | ACTTACGGGTCAACGAGGTTATTGCACGCGTATA | 6.87 | 5.03 | 1.72 | 4.44 | 0.685 | 5.64 | 5.89 | 5.22 | 1.88 | 3.88 | 3.11 | 3.97 | 1.27 | 2.63 | 3.35 | 5.53 | 5.35 | 5.36 | 1.38 | 4.19
6 | AGTCAAAGTTCATTTAGGTAACGTAAGATATGCT | 6.47 | 6.25 | 6.58 | 4.2 | 3.14 | 4.58 | – | 6.05 | 2.98 | 5.09 | 0.638 | 3.21 | 1.36 | 1.51 | 2.39 | 5.45 | 8.27 | 3.63 | 1.4 | 4.66
7 | GATACAGGGTCAAGGCCCGAGTACGCGTATTGAT | 6.52 | 4.01 | -0.361 | 3.39 | -0.411 | 5.39 | 5.65 | 5.62 | 2.48 | 4.12 | 2.09 | 3.66 | 0.597 | -0.396 | 1.27 | 3.48 | 0.163 | 4.6 | 0.3 | 4.31
8 | CCGACTGGGGCTAAGGTTACCATACTCAGTACGA | 0.144 | 0.0677 | -0.428 | 0.815 | -0.943 | 2.71 | 5.47 | 5.55 | 4.41 | 5.78 | 0.598 | 2.11 | -0.549 | -0.925 | 0.343 | 0.473 | -0.328 | 1.12 | -0.0476 | 1.12
9 | CCGCGGAGGACAGAAGGTCAGAGCTGTCCGCTTT | 1.22 | 1.49 | -0.1 | 0.955 | -1.05 | 1.77 | -0.261 | 0.596 | -0.857 | 0.289 | -0.00504 | 0.1 | -1.81 | -2.04 | 0.973 | 1.42 | -0.53 | 2.3 | -0.744 | 3.25
